Test results taken from PubChem BioAssay (Tox21).
Several values for one entry are separate records, joined by “and”; a condition that tells them apart may be missing. Equal entries are not always repeated. Inconclusive results are not listed. Where a structure was tested more than once in an assay, its records may differ in their call. Activity calls are given as the source filed them. Unless noted, calls follow the shape of the dose curve; as a rule, active = well fitted curve in the direction sought with a large enough effect in the repeat runs; inconclusive = weak or mixed curves; inactive = no such curve, though single readings can be large; an effect the other way counts as inactive or inconclusive.

How the values were obtained:
[1] = qHTS assay to identify small molecule agonists of the endoplasmic reticulum stress response signaling pathway (AID 1159516; active = well fitted activation curve with a large enough effect in the signal ratio in the repeat runs, not every such curve was filed as active; the % refers to the signal ratio; also: % is scaled to controls: 0 for no effect and ±100 for the full control effect)
Procedure, shortened: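 ER stress element reporter (bla) in HeLa. 1,500 cells/well, overnight attachment; 5 hr compound; 2 hr RT substrate; dual-emission fluorescence.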

[2] = qHTS assay to identify small molecule agonists of the endoplasmic reticulum stress response signaling pathway - cell viability counter screen (AID 1159517; calls by dose curve;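 also: HeLa cells carrying an ER stress response element beta-lactamase reporter; series mostly up to about 61 µM; % is scaled to controls: 0 for no effect and ±100 for the full control effect; nearly all actives have a fitted effect of over 50% in size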)
Procedure, shortened: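 Counter-screen wells were identical to the reporter wells. Cells were plated at 1,500 per well and dosed for 5 hr, then read for luminescence 30 min after CellTiter-Glo addition.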

[3] = target: Nuclear receptor ROR-gamma (Homo sapiens) (UniProt P51449); assay: qHTS assay to identify small molecule antagonists of the retinoid-related orphan receptor gamma (ROR-gamma) signaling pathway (AID 1159521; also: nearly all actives have a fitted effect of over 50% in size; also: potency is read from the fitted curve at half-maximal effect)
Procedure, shortened: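 Decreased RORE-driven luciferase luminescence indicates antagonism. Tet-on RORγ CHO cells received compound, then 1 uM final doxycycline 2 h later; signal read after 16 h incubation.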

[4] = qHTS assay to identify small molecule agonists of the AP-1 signaling pathway - cell viability counter screen (AID 1159525; calls by dose curve; also: nearly all actives have a fitted effect of over 55% in size; also: potency is read from the fitted curve at half-maximal effect)
Procedure, shortened: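 AP-1-bla ME-180 cells in Opti-MEM with 0.5% dialyzed FBS, compound exposure 5 h at 37 C in 15-point titration. Viability read in the same wells as ATP content by CellTiter-Glo luminescence, normalised to tetra-n-octylammonium bromide and DMSO controls.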

[5] = target: Retinoic acid receptor RXR-alpha (Homo sapiens) (UniProt P19793); assay: qHTS assay to identify small molecule agonists of the RXR signaling pathway (AID 1159527; calls by dose curve; also: % is scaled to controls: 0 for no effect and ±100 for the full control effect; nearly all actives have a fitted effect of over 35% in size)
Procedure, shortened: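 16 hr incubation of compound-treated RXR-alpha-UAS-bla HEK 293T cells (2% charcoal-stripped FBS, 37 C) preceded a 2 hr room-temperature LiveBLAzer FRET substrate step and blue/green fluorescence measurement.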

[6] = qHTS assay to identify small molecule agonists of the RXR signaling pathway - cell viability counter screen (AID 1159529); also: nearly all actives have a fitted effect of over 50% in size; also: potency is read from the fitted curve at half-maximal effect
Procedure, shortened: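 In this parallel viability measure, GeneBLAzer RXR-alpha HEK 293T cells (2% charcoal-stripped FBS) were given a 5 hr preincubation, treated with compounds 16 hr at 37 C, and read by CellTiter-Glo luminescence.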

[7] = qHTS assay to identify small molecule antagonists of the retinoid acid receptor (RAR) signaling pathway - cell viability counter screen (AID 1159551); also: % is scaled to controls: 0 for no effect and ±100 for the full control effect; nearly all actives have a fitted effect of over 35% in size
Procedure, shortened: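 Following overnight attachment, C3RL4 reporter cells received DMSO-dissolved compounds and then retinol (1 uM final). Six hours later at 37 C, ATP content was measured by CellTiter-Glo luminescence.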

[8] = qHTS assay to identify small molecule antagonists of the retinoic acid receptor (RAR) signaling pathway (AID 1159552; also: nearly all actives have a fitted effect of over 50% in size; also: potency is read from the fitted curve at half-maximal effect)
Procedure, shortened: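 C3RL4 RARE-luc cells, overnight plating; retinol 1 uM final added right after compound; 6 hr 37 C; luciferase read at 30 min RT.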

[9] = qHTS assay to identify small molecule agonists of the retinoic acid receptor (RAR) signaling pathway (AID 1159553); also: % is scaled to controls: 0 for no effect and ±100 for the full control effect
Procedure, shortened: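 Cell line C3RL4, RARE luciferase reporter. Treatment: compounds in DMSO, 6 hr, 37 C, 5% CO2, after overnight plating. Detection: luminescence, 30 min RT after reagent.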

[10] = qHTS assay to identify small molecule antagonists of the estrogen related receptor (ERR) signaling pathway - cell viability counter screen (AID 1224818);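 also: series mostly up to about 46 µM; viability measured after 17.5 h of compound exposure; % is scaled to controls: 0 for no effect and ±100 for the full control effect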
Procedure, shortened: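 Here, ERR cells are plated at 2,000 cells per well, allowed 6 h to attach, and treated with compounds in DMSO for 17.5 h at 37 C. CellTiter-Fluor is then added and fluorescence read after 30 min.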

[11] = qHTS assay to identify small molecule agonists of the estrogen related receptor (ERR) signaling pathway (AID 1224820); also: % is scaled to controls: 0 for no effect and ±100 for the full control effect
Procedure, shortened: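 Quantitative HTS of the LOPAC library used NTP ERR reporter cells treated 18 h at 37 C. Signal is luminescence after One-Glo addition and a 30 min room-temperature incubation.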

[12] = qHTS assay to identify small molecule antagonists of the estrogen related receptor signaling pathway with the pleiotropic PPARgamma coactivator (PGC) cell viability counter screen (AID 1224822)
Procedure, shortened: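 qHTS format, DMSO compound stocks pin-transferred onto PGC/ERR cells 6 h after plating; 17.5 h exposure at 37 C, then CellTiter-Fluor fluorescence.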

[13] = qHTS assay to identify small molecule antagonists of the estrogen related receptor (ERR) signaling pathway from Tox21 library - cell viability counter screen (AID 1224834); also: nearly all actives have a fitted effect of over 30% in size; also: potency is read from the fitted curve at half-maximal effect
Procedure, shortened: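 Viability readout (CellTiter-Fluor fluorescence, 30 min at 37 C) multiplexed with the ERR assay; cells treated 17.5 h at 37 C with compounds delivered in DMSO.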

[14] = target: Luciferin 4-monooxygenase (Photinus pyralis) (UniProt P08659); assay: qHTS assay to identify small molecule inhibitors of firefly luciferase (AID 1224835); also: nearly all actives have a fitted effect of over 25% in size; also: potency is read from the fitted curve at half-maximal effect
Procedure, shortened: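 Biochemical qHTS: compounds run as interplate titrations against purified firefly enzyme, with D-luciferin and ATP each at its KM concentration. Light output recorded by CCD imaging.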

[15] = qHTS assay to identify small molecule agonists of the constitutive androstane receptor (CAR) signaling pathway - cell viability counter screen (AID 1224836); also: nearly all actives have a fitted effect of over 45% in size; also: potency is read from the fitted curve at half-maximal effect
Procedure, shortened: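 Using CellTiter-Fluor, viability of HepG2 cells harbouring hCAR and CYP2B6-2.2kb was measured following 23 h incubation with a 15-concentration compound series plus PK11195 (0.75 uM final).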

[16] = qHTS assay to identify small molecule antagonists of the retinoid-related orphan receptor gamma (ROR-gamma) signaling pathway - cell viability counter screen (AID 1159520); also: nearly all actives have a fitted effect of over 50% in size; also: potency is read from the fitted curve at half-maximal effect
Procedure, shortened: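 Tet-on ROR gamma CHO cells were given compounds for 2 hr, then doxycycline hyclate at 1 uM final, and incubated 16 hr at 37 C. Viability was measured as ATP content by CellTiter-Glo luminescence.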

[17] = qHTS assay to identify small molecule agonists of the AP-1 signaling pathway (AID 1159526; calls by dose curve; also: % is scaled to controls: 0 for no effect and ±100 for the full control effect)

Retinoic acid receptor RXR-alpha (Homo sapiens), sequence (P19793 whole entry, looked up): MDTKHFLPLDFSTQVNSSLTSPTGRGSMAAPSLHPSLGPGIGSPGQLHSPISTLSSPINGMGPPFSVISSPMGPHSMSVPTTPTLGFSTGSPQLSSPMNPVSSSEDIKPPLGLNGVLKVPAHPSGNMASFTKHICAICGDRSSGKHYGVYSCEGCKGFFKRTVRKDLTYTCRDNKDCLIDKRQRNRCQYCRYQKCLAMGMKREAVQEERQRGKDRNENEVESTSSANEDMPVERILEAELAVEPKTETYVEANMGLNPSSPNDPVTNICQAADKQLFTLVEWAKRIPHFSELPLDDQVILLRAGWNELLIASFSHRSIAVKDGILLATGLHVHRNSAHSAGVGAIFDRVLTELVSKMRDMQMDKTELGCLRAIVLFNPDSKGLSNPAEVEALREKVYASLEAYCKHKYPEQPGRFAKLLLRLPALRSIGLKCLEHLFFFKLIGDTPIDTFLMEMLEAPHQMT
Luciferin 4-monooxygenase (Photinus pyralis), sequence (P08659 whole entry, looked up): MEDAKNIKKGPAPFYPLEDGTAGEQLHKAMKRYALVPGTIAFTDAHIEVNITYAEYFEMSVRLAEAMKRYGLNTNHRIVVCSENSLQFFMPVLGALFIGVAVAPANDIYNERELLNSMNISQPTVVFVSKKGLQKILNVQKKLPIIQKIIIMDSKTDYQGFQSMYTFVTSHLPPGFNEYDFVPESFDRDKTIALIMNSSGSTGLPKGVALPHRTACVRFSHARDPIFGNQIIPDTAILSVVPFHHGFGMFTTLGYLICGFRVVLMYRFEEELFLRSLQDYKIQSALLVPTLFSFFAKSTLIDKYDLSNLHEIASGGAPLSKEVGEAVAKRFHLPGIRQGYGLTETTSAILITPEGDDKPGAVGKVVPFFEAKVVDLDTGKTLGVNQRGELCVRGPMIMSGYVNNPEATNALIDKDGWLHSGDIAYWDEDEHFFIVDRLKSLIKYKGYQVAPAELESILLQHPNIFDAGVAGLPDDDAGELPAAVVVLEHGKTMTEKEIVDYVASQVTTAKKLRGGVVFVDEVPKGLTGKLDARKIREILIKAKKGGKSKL

CCOC(=O)N1CCC(=C2c3ccc(Cl)cc3CCc3cccnc32)CC1
active: Potency [3] 6.86 µM and 21.1 µM | Potency [13] 24.3 µM and 29.8 µM
inactive: Potency [1] | Potency [2] | Potency [4] | Potency [5] | Potency [7] | Potency [8] | Potency [9] | Potency [10] | outcome [11] | Potency [12] | Potency [14] | Potency [15]
54.9 µM (active) and inactive: Potency [6]

CC(NCCC(c1ccccc1)c1ccccc1)c1ccccc1 (configuration not stated)
active: Potency [3] 29.8 µM | Potency [13] 29.8 µM
inactive: Potency [1] | Potency [2] | Potency [4] | Potency [14]

CC(C)=C1CC[C@@H](C)CC1=O
inactive: Potency [1] | Potency [16] | Potency [3] | Potency [4] | Potency [17] | Potency [5] | Potency [6] | Potency [7] | Potency [13] | Potency [14] | Potency [15]

Nc1ncnc2c1ncn2[C@@H]1O[C@H](COP(=O)(O)O)[C@@H](O)[C@H]1O
inactive: Potency [1] | Potency [16] | Potency [3] | Potency [4] | Potency [8] | Potency [9] | Potency [13] | Potency [15]

N[C@@H](CSSC[C@H](N)C(=O)O)C(=O)O
inactive: activation [1] -7.2% [at 0.628 µM] | activity, negative = cytotoxicity [16] 0.408% [at 0.349 µM] | activity change, negative = inhibition [3] -16.9% [at 0.35 µM] | viability change, negative = cytotoxic [4] 3.93% [at 0.29 µM] | activity change, negative = cytotoxicity [6] -20.1% [at 0.29 µM] | activity change, negative = cytotoxicity [7] -1.26% [at 0.349 µM] | activity, negative = inhibition [8] 36.8% [at 0.349 µM] | viability change, negative = cytotoxic [13] 4.71% [at 0.349 µM] | activity change, negative = inhibition [14] -0.457% [at 0.435 µM] | viability change, negative = cytotoxic [15] 5.67% [at 0.349 µM]

Cc1cccc(C)c1NC(=O)CN1CCN(CCCC(c2ccc(F)cc2)c2ccc(F)cc2)CC1
active: Potency [3] 21.1 µM | Potency [6] 21.3 µM | Potency [8] 26.6 µM | Potency [13] 21.1 µM | Potency [15] 23.7 µM
inactive: Potency [1] | Potency [2] | Potency [14]

CNC(=O)c1cc(Oc2ccc(NC(=O)Nc3ccc(Cl)c(C(F)(F)F)c3)cc2)ccn1
inactive: Potency [1] | Potency [2] | Potency [4] | Potency [7] | Potency [9] | Potency [14]
active: Potency [3] 13.3 µM | Potency [8] 29.8 µM | Potency [13] 26.6 µM

COCC(=O)O[C@]1(CCN(C)CCCc2nc3ccccc3[nH]2)CCc2cc(F)ccc2[C@@H]1C(C)C
active: Potency [16] 29.8 µM | Potency [3] 26.6 µM | Potency [6] 15.1 µM | Potency [8] 26.6 µM | Potency [13] 26.6 µM
inactive: Potency [1] | Potency [4] | Potency [14]

C(=C/c1ccccc1)/c1ccccc1
inactive: Potency [1] | Potency [16] | Potency [3] | Potency [4] | Potency [17] | Potency [5] | Potency [6] | Potency [7] | Potency [8] | Potency [9] | Potency [13] | Potency [14] | Potency [15]

Cn1cnc2ncnc(N)c21
inactive: Potency [1] | Potency [16] | Potency [3] | Potency [4] | Potency [17] | Potency [5] | Potency [6] | Potency [7] | Potency [8] | Potency [9] | Potency [13] | Potency [14] | Potency [15]

CCCCCCCC/C=C/CCCOC(C)=O
inactive: Potency [1] | Potency [16] | Potency [3] | Potency [4] | Potency [17] | Potency [6] | Potency [7] | Potency [8] | Potency [13] | Potency [14] | Potency [15]

CC(CN(C)C)CN1c2ccccc2CCc2ccccc21 (configuration not stated)
inactive: Potency [1] | Potency [2] | Potency [16] | Potency [7] | Potency [10] | Potency [12] | Potency [14] | Potency [15]
active: Potency [6] 9.52 µM

C=CC(=O)OCCC#N
inactive: Potency [1] | Potency [4] | Potency [6] | Potency [7] | Potency [9] | Potency [13] | Potency [14] | Potency [15]

c1ccc(Nc2cccc3ccccc23)cc1
inactive: Potency [1] | Potency [3] | Potency [5] | Potency [8] | Potency [9] | Potency [13] | Potency [15]
active: Potency [4] 31.3 µM and 49 µM | Potency [14] 40.5 µM and 35.6 µM

CC(C)(c1cc(Br)c(OCCO)c(Br)c1)c1cc(Br)c(OCCO)c(Br)c1
active: Potency [16] 47.5 µM | Potency [6] 42.7 µM | Potency [13] 42.3 µM
inactive: Potency [1] | Potency [7] | Potency [9] | Potency [14]

C=CC(=O)OCC(O)COc1ccccc1 (configuration not stated)
inactive: Potency [1] | Potency [6] | Potency [14]
active: Potency [3] 61.1 µM

CC(C)c1ccc(O)c(C(C)C)c1
inactive: Potency [1] | Potency [3] | Potency [8] | Potency [9] | Potency [13] | Potency [14] | Potency [15]

NCCCC(O)(P(=O)(O)O)P(=O)(O)O
inactive: Potency [1] | Potency [16] | Potency [4] | Potency [17] | Potency [6] | Potency [7] | Potency [13] | Potency [15]

CCCCCCCC/C=C\CCCCCCCC(=O)OCCOC(=O)CCCCCCC/C=C\CCCCCCCC
inactive: Potency [2] | Potency [16] | Potency [3] | Potency [4] | Potency [17] | Potency [5] | Potency [6] | Potency [7] | Potency [8] | Potency [9] | Potency [13] | Potency [14] | Potency [15]
